Data published in PubChem BioAssay (EPA / NIEHS).
Records with an inconclusive call do not appear. The source made the active and inactive calls. Rule for the calls, unless noted: active = hit-call score of the fitted dose curve at least 0.9, where 1 is the maximum; inactive = score below 0.9.

How the values were obtained:
[1] = CCTE_Shafer_MEA_dev_per_burst_spike_percent: CCTE's Neural Network Formation Assay for Percent of Spikes in a Burst, Shafer Lab (AID 2284032);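 note: fitted as a decrease in burst spike percentage below DMSO baseline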
Outline: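 Value is trapezoidal AUC over recordings on days 5, 7, 9 and 12 of the well-mean fraction of spikes falling in single-electrode bursts; rat cortical cultures exposed continuously from plating, treatment renewed DIV 5 and 9, fitted downward against DMSO.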

[2] = CCTE_Shafer_MEA_dev_active_electrodes_number: CCTE's Neural Network Formation Assay for Number of Active Electrodes, Shafer Lab (AID 2284040; active = hit-call score of the fitted dose curve at least 0.9, where 1 is the maximum;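 note: potency for loss of active electrodes versus DMSO so lower counts are hits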)
Outline: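 Developing rat cortical networks on MEAs, exposed DIV 0–12. Value is the AUC of active-electrode counts (≥5 spikes/min) from days 5, 7, 9, 12, relative to DMSO.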

[3] = CCTE_Shafer_MEA_dev_per_burst_interspike_interval: CCTE's Neural Network Formation Assay for Burst Interspike Interval, Shafer Lab (AID 2284044);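 note: potency for a decrease of within-burst interspike interval below DMSO level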
Outline: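 Spontaneous activity of maturing rat cortical networks is recorded on DIV 5, 7, 9 and 12 under chronic compound exposure beginning at plating. Endpoint: burst interspike interval well-mean, collapsed into trapezoidal AUC and fitted in the negative direction relative to DMSO.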

[4] = CCTE_Shafer_MEA_dev_burst_duration_mean: CCTE's Neural Network Formation Assay for Mean Burst Duration, Shafer Lab (AID 2284045)
Outline: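 Rat cortical cultures, 1.5 x 10^5 cells/well with laminin drop; continuous dosing days 0–12, media plus treatment refreshed DIV 5, 9. AxIS adaptive spike detection; mean single-electrode burst duration, AUC over four recordings, negative direction vs DMSO.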

[5] = CCTE_Shafer_MEA_dev_interburst_interval_mean: CCTE's Neural Network Formation Assay for Mean Interburst Interval, Shafer Lab (AID 2284046);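 note: well-mean interburst interval of bursting electrodes as AUC over four recording days; curve fitted for decrease in interburst interval relative to DMSO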
Outline: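 Rat cortical neurons, 1.5 x 10^5 cells/well, 48-well MEA; compound from day 0 through DIV 12, media and treatment renewed DIV 5/9. Recordings DIV 5, 7, 9, 12; well-mean interburst interval → trapezoidal AUC, loss direction vs DMSO.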

[6] = CCTE_Shafer_MEA_dev_inter_network_spike_interval_mean: CCTE's Neural Network Formation Assay for Mean Inter-network Spike Interval, Shafer Lab (AID 2284047)
Outline: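 Primary rat cortical neurons on PEI-coated 48-well MEAs (16 electrodes/well) were exposed from plating day 0 to DIV 12, with dosing renewed at DIV 5 and 9. Recordings at DIV 5, 7, 9, 12 were collapsed by trapezoidal AUC, loss-of-signal fit vs DMSO.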

[7] = CCTE_Shafer_MEA_dev_network_spike_number: CCTE's Neural Network Formation Assay for Number of Network Spikes, Shafer Lab (AID 2284048);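 note: synchronized bursts across electrodes counted on days 5 7 9 12 and integrated as AUC; fit as a loss of signal meaning fewer network spikes than DMSO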
Outline: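 Rat cortical primary cultures on 48-well MEA (16 electrodes/well); continuous exposure DIV 0–12, full medium and treatment exchange DIV 5, 9. Readout: network spike count, AxIS adaptive detection, recordings DIV 5/7/9/12 collapsed to AUC; loss-of-signal fit, DMSO baseline.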

[8] = CCTE_Shafer_MEA_dev_network_spike_peak: CCTE's Neural Network Formation Assay for Mean Number of Electrodes in Network Spike, Shafer Lab (AID 2284049);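 note: fitted for loss of signal meaning fewer electrodes in network spikes than DMSO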
Outline: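 Network-spike peak electrode count from recordings on days 5, 7, 9 and 12 was combined as trapezoidal area under the curve. Rat cortical cultures were treated continuously from plating, with compound renewed at each feed (DIV 5, 9); fits versus DMSO.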

[9] = CCTE_Shafer_MEA_dev_spike_duration_mean: CCTE's Neural Network Formation Assay for Mean Spike Duration, Shafer Lab (AID 2284051);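 note: mean network spike duration pooled as area under curve over DIV 5 to 12 recordings; potency for a decrease in mean network spike duration versus DMSO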
Outline: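 Rat cortical primary cultures, 48-well MEA (16 electrodes/well); compound from plating, renewed DIV 5, 9. Network spike duration (AxIS adaptive detector) recorded DIV 5/7/9/12, combined as trapezoidal AUC; loss direction vs DMSO.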

[10] = CCTE_Shafer_MEA_dev_network_spike_duration_std: CCTE's Neural Network Formation Assay for Standard Deviation of Network Spike Duration, Shafer Lab (AID 2284052);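 note: area under curve of spike duration SD across recording days 5 to 12; hits are decreases in network spike duration SD versus DMSO vehicle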
Outline: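 Rat cortical cultures, 1.5 x 10^5 cells/well, exposed continuously from plating to DIV 12 with media/compound renewal at DIV 5, 9. Spontaneous activity recorded DIV 5/7/9/12, AxIS adaptive spike detector; AUC across days; negative direction vs DMSO.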

[11] = CCTE_Shafer_MEA_dev_per_network_spike_spike_number_mean: CCTE's Neural Network Formation Assay for Mean Number of Spikes in a Network Spike, Shafer Lab (AID 2284053);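 note: fitted as decrease in spikes per network spike relative to DMSO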
Outline: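 Rat cortical primary cultures on 48-well MEA; compound from day 0, re-dosed with full media change DIV 5, 9. Recorded DIV 5, 7, 9, 12; spikes in 0.05 s window at network-spike peak ÷ total network spikes; AUC; loss vs DMSO.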

[12] = CCTE_Shafer_MEA_dev_per_network_spike_spike_percent: CCTE's Neural Network Formation Assay for Percent of Spikes in a Network Spike, Shafer Lab (AID 2284054)
Outline: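 Read-out: percent of spikes falling in a 0.05 s window at network-spike peak, from spontaneous MEA recordings on days 5, 7, 9 and 12; trapezoidal AUC; loss of signal versus DMSO. Rat cortical cultures, compound present throughout.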

[13] = CCTE_Shafer_MEA_dev_AB: CCTE's Alamar Blue Assay for Cytotoxicity in the Neural Network Formation Assay, Shafer Lab (AID 2284083; active = hit-call score of the fitted dose curve at least 0.9, where 1 is the maximum;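 note: resazurin reduction fluorescence as viability of cultured neurons; twelve days of exposure from plating with re-dosing on DIV 5 and 9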)
Outline: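 Rat cortical primary cultures, 1.5 x 10^5 cells/well on MEA; continuous compound exposure over 12 days of network development, re-dosed with full medium change DIV 5 and 9. Alamar Blue fluorescence; loss of signal = cytotoxicity vs DMSO baseline.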

[14] = CCTE_Shafer_MEA_dev_mutual_information_norm: CCTE's Neural Network Formation Assay for Mutual Information Normalization, Shafer Lab (AID 2284091);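 note: mutual information between electrodes summarised as area under curve across four recording days; potency is for a decrease in mutual information relative to DMSO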
Outline: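 Neurons from rat cortex were seeded at 1.5 x 10^5 cells/well onto PEI-coated MEAs in a laminin drop, then exposed to compound from day 0 for twelve days. Network recordings on four days gave mutual information, summarised by AUC relative to DMSO.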

[15] = CCTE_Shafer_MEA_dev_correlation_coefficient_mean: CCTE's Neural Network Formation Assay for Mean Correlation Coefficient, Shafer Lab (AID 2284093);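 note: well mean pairwise spike train correlation integrated as AUC over recording days 5 to 12; potency fitted for loss of correlation relative to DMSO vehicle wells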
Outline: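 Rat cortical cultures, 1.5 x 10^5 cells/well, dosed from day 0 for 12 days. Spontaneous spikes recorded DIV 5/7/9/12; electrode-pair correlation coefficients averaged, AUC taken. Fit in loss direction vs DMSO.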

[16] = IUF_NPC1b_proliferation_BrdU_72hr: Leibniz Research Institute for Environmental Medicine (IUF) 72-hour Neural Progenitor Cell Bromodeoxyuridine (BrdU) Proliferation Assay (NPC1b) (AID 2284207)
Outline: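 Luminescent BrdU ELISA measured DNA synthesis during the last 16 h of a 72 h exposure of primary human neural progenitor spheres grown with EGF and FGF. Signal was fitted relative to DMSO controls.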

[17] = IUF_NPC1a_proliferation_area_72hr: Leibniz Research Institute for Environmental Medicine (IUF) 72-hour Neural Progenitor Cell Proliferation Area Assay (NPC1a) (AID 2284208)
Outline: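 Measured in 3D suspension: each well held one primary hNPC sphere grown with EGF and FGF at pH 7.2-7.6. Compound stayed on for 72 h, then area was imaged; spheres lacking growth factors defined reduced proliferation.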

[18] = IUF_NPC1_viability_72hr: Viability Assessment at 72 hours in the Leibniz Research Institute for Environmental Medicine (IUF) Neural Progenitor Cell Proliferation Assay (NPC1) (AID 2284209)
Outline: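 Alamar blue fluorescence (RFU) after 72 h exposure, normalized to DMSO baseline. hNPC spheres from GW 16-19 fetal cortex, single sphere per well in growth-factor medium; no compound renewal.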

[19] = CCTE_Mundy_HCI_Cortical_Synap_Neur_Matur_NeuriteSpotCountPerNeuriteLength: CCTE's Synaptogenesis and Neurite Maturation Assay in rat cortical cells for Neurite Spot Count per Neurite Length, Mundy Lab (AID 2284210)
Outline: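 Read-out: synaptophysin puncta counted along MAP2-stained neurites, normalised to neurite length, by automated high-content imaging. Rat cortical cells; AraC DIV 5; chemical dosing DIV 7; termination DIV 12. DMSO baseline.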

[20] = CCTE_Mundy_HCI_Cortical_Synap_Neur_Matur_BPCount: CCTE's Synaptogenesis and Neurite Maturation Assay in rat cortical cells for Branch Point Count, Mundy Lab (AID 2284211)
Outline: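 In this multiplexed morphology assay, cortical cells from rat receive chemicals at DIV 7 and are fixed at DIV 12, then immunostained and imaged; branch points are counted, with DMSO as baseline.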

[21] = CCTE_Mundy_HCI_Cortical_NOG_NeuriteCount: CCTE's Neurite Outgrowth Assay in rat cortical cells for Neurite Count, Mundy Lab (AID 2284212);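 note: cells fixed about two days after chemical exposure began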
Outline: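 Rat cortical primary cells; compound added 2 h post-plating, 1/10 dilution of working solution. Anti-betaIII-tubulin/AF488 ICC; ArrayScan neurite count vs DMSO.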

[22] = CCTE_Mundy_HCI_Cortical_NOG_NeuriteLength: CCTE's Neurite Outgrowth Assay in rat cortical cells for Neurite Length, Mundy Lab (AID 2284213)
Outline: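 First, rat primary cortical cells were plated and, 2 h later, given test chemical as a 1/10 dilution. Finally, βIII-tubulin immunostaining enabled automated imaging of neurite length.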

[23] = CCTE_Mundy_HCI_Cortical_Synap_Neur_Matur_NeuriteLength: CCTE's Synaptogenesis and Neurite Maturation Assay in rat cortical cells for Neurite Length, Mundy Lab (AID 2284214)
Outline: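 Read-out: high-content imaging of MAP2-labelled neurites, with synaptophysin and Hoechst co-stain, in rat cortical cultures fixed at DIV 12. Activity fitted in positive direction relative to DMSO baseline.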

[24] = CCTE_Mundy_HCI_Cortical_Synap_Neur_Matur_NeuriteSpotCountPerNeuron: CCTE's Synaptogenesis and Neurite Maturation Assay in rat cortical cells for Neurite Spot Count per Neuron Count, Mundy Lab (AID 2284215)
Outline: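 Developing rat cortical neurons, with glia suppressed by AraC, are exposed to chemicals from DIV 7 to DIV 12. Automated fluorescence imaging of MAP2-labelled neurites and synaptophysin puncta yields a count per neuron, normalised against DMSO wells.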

Measured: AC50

C[C@@H]1CCO[C@H]2Cn3cc(C(=O)NCc4ccc(F)cc4F)c(=O)c(O)c3C(=O)N12
inactive: [4] | [6] | [10] | [16] | [17] | [18] | [21] | [22] | [23]
active: [1] 1640 nM | [2] 1460 nM | [3] 1800 nM | [5] 1740 nM | [7] 1540 nM | [8] 1110 nM | [9] 901 nM | [11] 983 nM | [12] 691 nM | [13] 1800 nM | [14] 1550 nM | [15] 1520 nM | [19] 7380 nM | [20] 1140 nM | [24] 3630 nM
